# From PubChem BioAssay
# The source made the active and inactive calls.
# Columns and labels:
# [1] = test system: Plasmodium falciparum Sir2 (PF13_0152, Sir2A); assay: Plasmodium falciparum Sir2A binding compounds – biochemical, small-molecule microarray, 635 nm fluorescence, primary screen (AID 1098); conditions: fluorescence 635 nm, higher = more signal;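 also: score merges spot fluorescence intensity with its signal-to-noise ratio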
# [2] = probe aDKK1 binding to arrayed compounds – biochemical, biotinylated probe, 635/667 nm fluorescence, primary screen (AID 1099); conditions: small-molecule microarray, higher = more signal;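 also: score merges 667nm spot fluorescence with signal to noise across triplicate slides; reference of the scale not given here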
# [3] = probe aCHRDL2 binding to arrayed compounds – biochemical, biotinylated probe, 635/667 nm fluorescence, primary screen (AID 1100); conditions: small-molecule microarray, higher = more signal
# [4] = change in splice reporter luminescence, either direction, cell-based, HEK293, spliceosome inhibition project, primary screen (AID 1101); conditions: HEK293 splicing luciferase reporter, 24 h, higher = more signal, called active from +8 up or from −8 down;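 also: HEK293 cells carrying a splicing-competent luciferase reporter gene; test concentration not given here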
# [5] = target: Fibroblast growth factor 10 (Homo sapiens) (UniProt O15520); assay: compounds binding fibroblast growth factor 10 – biochemical, small-molecule microarray, 635 nm fluorescence, primary screen (AID 1102); conditions: FGF10 binding, fluorescence 635 nm, higher = more signal
# Sequence of Fibroblast growth factor 10 (Homo sapiens) (O15520 whole entry, looked up): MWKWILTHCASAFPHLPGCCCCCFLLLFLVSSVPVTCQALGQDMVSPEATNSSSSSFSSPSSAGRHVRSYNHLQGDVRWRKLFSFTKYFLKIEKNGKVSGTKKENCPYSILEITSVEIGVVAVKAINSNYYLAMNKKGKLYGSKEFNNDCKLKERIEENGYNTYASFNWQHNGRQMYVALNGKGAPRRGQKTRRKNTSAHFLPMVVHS
# [6] = test system: glycogen synthase kinase-3 (GSK3A per assay name; protocol says GSK3B); assay: compounds binding glycogen synthase kinase-3 – biochemical, small-molecule microarray, 635 nm fluorescence, GSK3A, primary screen (AID 1103); conditions: fluorescence 635 nm, higher = more signal; also: the record names both GSK3A and GSK3B
# [7] = target: Epidermal growth factor receptor (Homo sapiens) (UniProt P00533); assay: compounds binding epidermal growth factor receptor – biochemical, small-molecule microarray, 635 nm fluorescence, primary screen (AID 1104); conditions: EGFR binding, higher = more signal;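 also: score merges 667 nm emission intensity with spot signal to noise over triplicate slides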
# Sequence of Epidermal growth factor receptor (Homo sapiens) (P00533 whole entry, looked up): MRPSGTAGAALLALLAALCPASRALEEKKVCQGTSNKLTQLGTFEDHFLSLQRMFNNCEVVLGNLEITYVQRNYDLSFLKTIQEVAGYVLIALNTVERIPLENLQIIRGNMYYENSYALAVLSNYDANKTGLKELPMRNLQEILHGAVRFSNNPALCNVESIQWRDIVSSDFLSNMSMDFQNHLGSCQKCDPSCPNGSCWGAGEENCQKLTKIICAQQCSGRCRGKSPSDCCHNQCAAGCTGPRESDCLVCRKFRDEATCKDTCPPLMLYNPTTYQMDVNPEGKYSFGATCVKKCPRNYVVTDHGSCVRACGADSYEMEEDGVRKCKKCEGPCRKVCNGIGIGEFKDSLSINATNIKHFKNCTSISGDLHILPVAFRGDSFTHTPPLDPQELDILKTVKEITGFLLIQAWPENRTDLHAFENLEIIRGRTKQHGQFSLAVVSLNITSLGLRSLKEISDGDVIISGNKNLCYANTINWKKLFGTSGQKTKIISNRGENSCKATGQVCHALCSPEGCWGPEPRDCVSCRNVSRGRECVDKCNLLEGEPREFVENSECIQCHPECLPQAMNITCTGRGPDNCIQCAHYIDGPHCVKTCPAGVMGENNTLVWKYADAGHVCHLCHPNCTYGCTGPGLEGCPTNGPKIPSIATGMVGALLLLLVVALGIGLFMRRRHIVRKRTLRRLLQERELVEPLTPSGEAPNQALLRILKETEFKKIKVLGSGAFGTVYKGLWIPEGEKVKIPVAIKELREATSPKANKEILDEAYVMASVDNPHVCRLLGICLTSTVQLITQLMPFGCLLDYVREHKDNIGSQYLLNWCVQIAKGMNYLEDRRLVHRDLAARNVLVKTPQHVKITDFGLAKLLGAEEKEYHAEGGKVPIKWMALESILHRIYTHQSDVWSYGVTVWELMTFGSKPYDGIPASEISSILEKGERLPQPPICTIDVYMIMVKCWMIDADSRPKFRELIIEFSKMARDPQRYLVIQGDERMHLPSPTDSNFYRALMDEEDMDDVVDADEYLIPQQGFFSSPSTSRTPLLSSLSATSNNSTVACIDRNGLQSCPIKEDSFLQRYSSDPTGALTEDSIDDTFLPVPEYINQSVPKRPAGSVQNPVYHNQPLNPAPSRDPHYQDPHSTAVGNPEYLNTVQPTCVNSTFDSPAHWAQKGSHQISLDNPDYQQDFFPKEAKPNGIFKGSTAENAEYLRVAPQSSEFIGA
# [8] = target: Follistatin-related protein 3 (Homo sapiens) (UniProt O95633); assay: compounds binding follistatin-related protein 3 – biochemical, small-molecule microarray, 635 nm fluorescence, primary screen (AID 1105); conditions: FSTL3 binding, higher = more signal;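 also: score merges emission near 667 nm and signal to noise per printed spot across three slides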
# Sequence of Follistatin-related protein 3 (Homo sapiens) (O95633 whole entry, looked up): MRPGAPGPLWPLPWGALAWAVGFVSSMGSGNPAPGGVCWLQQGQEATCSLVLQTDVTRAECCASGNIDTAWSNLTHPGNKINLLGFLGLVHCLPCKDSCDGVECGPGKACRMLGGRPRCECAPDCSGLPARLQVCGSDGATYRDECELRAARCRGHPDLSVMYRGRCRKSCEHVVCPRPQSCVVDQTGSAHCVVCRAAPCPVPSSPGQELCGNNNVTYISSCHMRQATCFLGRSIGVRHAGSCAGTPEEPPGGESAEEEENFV
# [9] = target: Dickkopf-related protein 1 (Homo sapiens) (UniProt O94907); assay: small molecules binding DKK1 protein – biochemical, small-molecule microarray, 635 nm fluorescence scan, primary screen (AID 1106); conditions: higher = more signal;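 also: score merges emission near 667 nm with signal to noise over three replicate slides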
# Sequence of Dickkopf-related protein 1 (Homo sapiens) (O94907 whole entry, looked up): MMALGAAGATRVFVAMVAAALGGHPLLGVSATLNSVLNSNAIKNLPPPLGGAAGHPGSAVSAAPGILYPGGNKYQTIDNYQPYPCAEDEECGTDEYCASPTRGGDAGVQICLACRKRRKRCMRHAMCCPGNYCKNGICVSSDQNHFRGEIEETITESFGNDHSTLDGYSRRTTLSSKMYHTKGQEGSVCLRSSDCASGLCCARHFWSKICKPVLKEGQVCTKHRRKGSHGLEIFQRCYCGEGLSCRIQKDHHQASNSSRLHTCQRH
# [10] = test system: Inhibin beta A chain (activin A); assay: small molecules binding activin A – biochemical, small-molecule microarray, 635 nm fluorescence scan, primary screen (AID 1107); conditions: INHBA, higher = more signal;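 also: mouse activin A protein probed at 4.33 µg/mL on printed slides; score merges bound-protein fluorescence near 667 nm with spot signal-to-noise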
SMILES,composite z-score [1],composite z-score [2],composite z-score [3],z-score [4],composite z-score [5],composite z-score [6],composite z-score [7],composite z-score [8],composite z-score [9],composite z-score [10]
COc1c(C)cc(-c2cc3c(c(-c4ccccc4)n2)[Si](C(C)C)(C(C)C)OC3)cc1C,0.0039,0.068,-0.676,-0.0426 (inactive),-0.216,-0.39,0.186,-0.355,0.189,1.08
CN1C(=O)C2C=CC(C(O)C3CCCCC3)N(N3CCCCC3)C2C1=O (stereo not given),1.15,0.429,0.833,1.77 (inactive),1.06,0.675,0.442,1.45,0.379,0.776
O=C1NC(=O)C2C1C=CC(C(O)c1c(F)cccc1Cl)N2Nc1ccccn1 (stereo not given),0.419,0.282,0.171,0.824 (inactive),0.48,0.198,0.409,0.262,0.465,1.13
CC1CC/C=C\[C@H]2OC34C=CCN(C(C)C)C(=O)[C@H]3N(CCCCCO)C(=O)[C@@H]4C2C(=O)O1 (stereo not given in full),0.382,-0.0733,0.655,-0.356 (inactive),-0.82,-0.609,-1.4,-1.05,-1.73,-0.15
C[C@@H]1ON(c2ccc(C(=O)OC(C)(C)C)cc2)[C@H](c2ccc(Br)cc2)[C@H]1C(=O)N1C(=O)OC[C@H]1Cc1ccccc1,0.992,-0.0749,-0.17,-0.65 (inactive),1.17,1.31,0.701,1.21,1.11,-0.109
C=CCN1Cc2ccccc2C[C@@]2(N=C(c3ccc(OCCCO)cc3)O[C@H]2c2ccccc2)C1=O,0.907,0.189,0.512,6.55 (inactive),1.17,1.26,0.147,0.363,0.0968,1.03
COc1ccc([Si](C)(C)[C@@H]2[C@@H](CCO)O[C@]3(C(=O)N(Cc4cccc(N5C(=O)c6cccc7cccc5c67)c4)c4ccccc43)[C@H]2C)cc1,0.187,0.0019,0.466,-0.665 (inactive),0.454,-0.0664,-0.491,-0.339,-0.411,-0.0335
O=C(NC1CC1)[C@@H]1c2ccccc2C(=O)N(Cc2ccccc2)[C@H]1c1ccc(CO)cc1,1.73,-0.474,0.211,0.135 (inactive),0.209,0.714,-0.375,-0.298,-0.551,0.443
CC(=O)n1cc(C(O)C2C=CC3C(=O)N(Cc4ccccc4)C(=O)C3N2n2cnnc2)c2ccccc21 (stereo not given),1.17,-0.0358,0.205,0.108 (inactive),-0.167,-0.243,-0.0707,0.19,0.12,0.713
COc1ccc(NN2C(C(O)c3ccccn3)C=CC3C(=O)N(C4CCCCC4)C(=O)C32)cc1 (stereo not given),1.31,0.2,0.862,-1.44 (inactive),0.962,1.25,0.224,1.16,-0.39,0.627
O=C1O[C@@H](c2ccccc2)[C@@H](c2ccccc2)N2[C@@H](c3ccc(O)cc3)[C@]3(C(=O)Nc4ccc(C#CCCO)cc43)[C@@H](C(=O)Nc3nc4ccccc4s3)[C@H]12,0.94,0.0179,0.376,0.344 (inactive),1.17,1.13,0.214,0.545,-0.17,0.0507
C=CCOC(=O)[C@@H]1[C@H]2C(=O)O[C@H](c3ccccc3)[C@H](c3ccccc3)N2[C@H](c2ccc(OCCOC(=O)[C@H]3C[C@H]4C(=O)N[C@@H](CCCCN(C)C)C(=O)N4[C@H]3c3cccc(OCCO)c3)cc2)[C@@]12C(=O)Nc1ccc(I)cc12,1.41,0.097,-0.0926,0.348 (inactive),1.02,1.32,0.605,1.32,0.626,0.208
CC(C)(C)OC(=O)CC[C@@]1(C(=O)O)N=C(c2ccc(OCCCO)cc2)O[C@@H]1c1ccccc1CN=[N+]=[N-],1.16,1,0.602,-0.326 (inactive),0.0038,0.396,-0.207,-0.43,-0.689,1.08
C=C(COC)/C(=C/C[C@@H](OC(=O)c1ccncc1)c1cccc(OCCO)c1)c1cnc2ccccc2c1,-0.0365,0.432,0.347,-1.36 (inactive),1.48,1.3,1.65,1.65,0.769,1.81
O=C1O[C@@H](c2ccccc2)[C@@H](c2ccccc2)N2[C@@H](c3ccccc3OCCO)[C@]3(C(=O)Nc4ccccc43)[C@@H](C(=O)NC[C@H](O)c3ccccc3)[C@H]12,1.11,0.597,0.76,-1.66 (inactive),-0.369,0.342,-0.528,0.0805,-0.547,-0.189
CCN(CC)c1ccc(N2CC=CC34O[C@@H]5/C=C\CCC(C)OC(=O)C5[C@H]3C(=O)N(CCO)[C@@H]4C2=O)cc1 (stereo not given in full),0.752,-0.18,0.477,0.00168 (inactive),-0.736,-0.565,-0.968,-0.421,-0.771,0.907
